Among the data in PubChem BioAssay AID651871 (Sanford-Burnham Center for Chemical Genomics, 2012) are activity (protection/inhibition) values, retold here.

The structures appear in SMILES notation. Several values for one entry are separate records, joined by “and”; a condition that tells them apart may be missing. Equal entries are not always repeated.

In the experiment the test system is H9c2. Description: protection of cardiomyocytes from stress damage, SAR follow-up, cell-based, panel, H9c2 and HL-1, ATP luminescence, set 2 (AID 651871).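 Note: cells exposed to stressor for 2 h before ATP readout; reference of the scale not given here.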 The settings on record: H9c2/HL-1 cardiomyocytes, H2O2 oxidative stress; with H2O2, run 1, at 79 µM (top of the series).
For `COc1ccc2c(c1OC)C(=O)N1c3ccccc3C(=O)N(Cc3cccc(Cl)c3Cl)C21` (centres undefined), the activity (protection/inhibition) is 62.2% and 104% and 61.7%.
Next, `CCOC(=O)c1cccc(NC(=O)CNC(=O)c2cc(-c3cc(OC)c(OC)c(OC)c3)nc3ccccc23)c1`: 77.6%.
To `COc1ccc2nc(-c3cc(OC)c(OC)c(OC)c3)cc(C(=O)NCC(=O)Nc3ccc(C(C)=O)cc3)c2c1` belongs 92.2% and 97.6%.
Next, `COc1cc(-c2cc(C(=O)Nc3cccc(C(=O)NCc4ccccc4)c3)c3ccccc3n2)cc(OC)c1OC`: 83.5%.
